Results taken from PubChem BioAssay (Tox21).
Inconclusive results are not listed. Calls of active or inactive are those of the source. Unless noted, the call rests on the fitted dose curve; in most records, active means well fitted curve in the direction sought with a large enough effect in the repeat runs; inconclusive means weak or mixed curves; inactive means no such curve, though single readings can be large; an effect the other way counts as inactive or inconclusive.

Tests used:
[1] = qHTS assay to identify small molecule agonists of the hypoxia (HIF-1) signaling pathway - cell viability counter screen (AID 1224844; calls by dose curve; further: nearly all actives have a fitted effect of over 50% in size)
Method in brief: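 HRE-bla ME-180; 0.5% dFBS; cpd 17 h, 37C, 5% CO2; CellTiter-Glo lum., 30 min RT, post-FRET read, same wells.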

[2] = qHTS assay to identify small molecule agonists of H2AX - cell viability counter screen (AID 1224847; calls by dose curve; further: top concentration of the series differs between compounds; nearly all actives have a fitted effect of over 30% in size)
Method in brief: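 Cells plated first: CHO-K1, 1000 per well in 10% FBS medium, incubated overnight at 37C. Then 15-point compound titration added (final DMSO 0.76%) for 3 hr. Finally CellTiter-Glo added and luminescence read.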

[3] = qHTS RealTime-Glo MT Cell Viability Assay in HepG2 cells - 24 hour (AID 1224867); further: nearly all actives have a fitted effect of over 50% in size
Method in brief: (§1)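 Luminescence read-out: viable HepG2 cells reduce a prosubstrate to a NanoLuc substrate, giving a signal proportional to live cell number. Reads taken at 0, 8, 16, 24, 32 and 40 h of compound exposure at 37 C.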

[4] = qHTS RealTime-Glo MT Cell Viability Assay in HEK293 cells - 32 hour (AID 1224868); further: top concentration of the series differs between compounds; nearly all actives have a fitted effect of over 50% in size
Method in brief: (§2)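 Nonlytic real-time viability readout: viable cells convert prosubstrate to NanoLuc substrate, giving luminescence proportional to live cell number. HEK293, 600 cells/well, compound added after 5 h, continuous culture at 37 C.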

[5] = A CellTox Green Cytotoxicity Assay to monitor cytotoxicity in HEK293 cells - 0 hour (AID 1224869); further: nearly all actives have a fitted effect of over 50% in size
Method in brief: (§3)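 Tox21 screen in HEK293: membrane-impermeant cyanine dye fluoresces on binding dead-cell DNA; compound pinned 5 h post-seeding, plates held at 37 C, signal read repeatedly through 40 h.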

[6] = qHTS RealTime-Glo MT Cell Viability Assay in HepG2 cells - 40 hour (AID 1224870); further: nearly all actives have a fitted effect of over 50% in size
Method in brief: (§4)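 HepG2 cells (600/well) mixed with RealTime-Glo MT reagent, settled 5 h at 37 C/5% CO2 before compound addition. Nonlytic NanoLuc luminescence from viable-cell prosubstrate reduction read repeatedly during 40 h treatment at 37 C.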

[7] = A CellTox Green Cytotoxicity Assay to monitor cytotoxicity in HEK293 cells - 40 hour (AID 1224871); further: nearly all actives have a fitted effect of over 45% in size
Method in brief: as §3

[8] = qHTS RealTime-Glo MT Cell Viability Assay in HEK293 cells - 16 hour (AID 1224872)
Method in brief: as §2

[9] = qHTS RealTime-Glo MT Cell Viability Assay in HepG2 cells - 8 hour (AID 1224873); further: nearly all actives have a fitted effect of over 55% in size
Method in brief: as §4

[10] = qHTS RealTime-Glo MT Cell Viability Assay in HEK293 cells - 40 hour (AID 1224874); conditions: RealTime-Glo luminescence; max response: hits give low values; further: nearly all actives have a fitted effect of over 50% in size
Method in brief: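 HEK293 + NanoLuc + prosubstrate, 600 cells/well; 5 h, 37 C/5% CO2; compound 23 nL in DMSO by pintool; 37 C; luminescence read at 0, 8, 16, 24, 32 and 40 h time points.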

[11] = A CellTox Green Cytotoxicity Assay to monitor cytotoxicity in HepG2 cells - 16 hour (AID 1224876); further: nearly all actives have a fitted effect of over 45% in size
Method in brief: (§5)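 Measurements at 0, 8, 16, 24, 32 and 40 h of treatment captured CellTox Green fluorescence in HepG2 cells that had been co-plated with reagent and preincubated 5 h at 37 C/5% CO2.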

[12] = qHTS RealTime-Glo MT Cell Viability Assay in HepG2 cells - 32 hour (AID 1224877); further: nearly all actives have a fitted effect of over 55% in size
Method in brief: as §1

[13] = A CellTox Green Cytotoxicity Assay to monitor cytotoxicity in HepG2 cells - 24 hour (AID 1224878); further: nearly all actives have a fitted effect of over 45% in size
Method in brief: as §5

[14] = A CellTox Green Cytotoxicity Assay to monitor cytotoxicity in HepG2 cells - 40 hour (AID 1224879); further: nearly all actives have a fitted effect of over 40% in size
Method in brief: as §5

[15] = qHTS assay to identify small molecule agonists of the hypoxia (HIF-1) signaling pathway (AID 1224846; active means well fitted activation curve with a large enough effect in the signal ratio in the repeat runs, not every such curve was filed as active; the % refers to the signal ratio)
Method in brief: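 Reporter induction in HRE-bla ME-180 cells is taken as agonism: cells sit 5 hrs after plating, receive compounds or DMSO only, incubate 17 hrs at 37C under 5% CO2, and are loaded with CCF4-AM for beta-lactamase FRET measurement.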

[16] = A CellTox Green Cytotoxicity Assay to monitor cytotoxicity in HEK293 cells - 24 hour (AID 1224875); further: nearly all actives have a fitted effect of over 45% in size
Method in brief: as §3

[17] = qHTS assay to identify small molecule agonists of H2AX (AID 1224845; active means well fitted activation curve with a large enough effect in the signal ratio in the repeat runs, not every such curve was filed as active; the % refers to the signal ratio)
Method in brief: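 Wild-type CHO-K1 cells, plated overnight, exposed 3hr at 37C to 15 concentrations (0.76% DMSO final). Lysed, then HTRF anti-pH2AX (S139) cryptate and anti-H2AX-d2 antibodies, 24 hr room temperature; 665/620 nm emission read.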

[18] = qHTS assay to identify small molecule antagonists of the estrogen related receptor (ERR) signaling pathway from Tox21 library (AID 1224848); further: nearly all actives have a fitted effect of over 50% in size
Method in brief: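 Compounds dissolved in DMSO are pin-transferred onto ERR reporter cells (2,000 per well) that have settled for 6 h at 37 C. Plates then incubate 18 h at 37 C before ONE-Glo luciferase reagent and a luminescence read 30 min later.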

[19] = qHTS assay to identify small molecule agonists of the estrogen related receptor (ERR) signaling pathway from Tox21 library (AID 1224849; calls by dose curve; further: nearly all actives have a fitted effect of over 15% in size); conditions: ERR reporter cell line, ONE-Glo luciferase, 18 h; at 92.4 µM (top of the series) unless noted
Method in brief: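 Tox21 compounds tested for ERR agonism in an NTP reporter cell line: 18 h treatment at 37 C, then ONE-Glo luminescence.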
On the % scale 0 is the no-effect control and ±100 the full control effect.

O=C(O)CCc1nc2ccccc2[nH]1
inactive: Potency [1] | Potency [2] | outcome [3] | Potency [4] | Potency [5] | Potency [6] | Potency [7] | Potency [8] | outcome [9] | max response [10] 11% | Potency [11] | Potency [12] | Potency [13] | Potency [14]

CCCCCCCCC(=O)OCC(C)OC(=O)CCCCCCCC (stereo not given)
inactive: Potency [1] | outcome [15] | Potency [2] | outcome [3] | Potency [5] | Potency [6] | Potency [7] | outcome [9] | max response [10] 0.14% | Potency [16] | Potency [11] | Potency [12] | Potency [13] | Potency [14]

c1ccc(-c2ccc(-c3ccccc3)cc2)cc1
inactive: activation (H2AX phosphorylation) [17] -0.824% [at 31.6 µM] | activation [15] -1.07% [at 15.8 µM] | activity change, negative = cytotoxicity [2] -0.782% [at 31.6 µM] | activity change, negative = cytotoxicity [3] 1.53% [at 15.8 µM] | cytotoxicity [5] -5.7% [at 15.8 µM] | activity change, negative = cytotoxic [6] 3.84% [at 15.8 µM] | cytotoxicity increase [7] -4.32% [at 15.8 µM] | activity change, negative = cytotoxicity [8] 0.695% [at 15.8 µM] | viability change, negative = cytotoxic [9] 0.239% [at 15.8 µM] | max response [10] 0.336% | activity change [16] -5.55% [at 15.8 µM, hits give high values] | cytotoxicity increase [11] -3.4% [at 15.8 µM] | activity change, negative = cytotoxic [12] 2.08% [at 15.8 µM] | cytotoxicity [13] -1.79% [at 15.8 µM]

CC/C=C/CCO
inactive: Potency [17] | Potency [2] | Potency [18] | activity change, positive = activation [19] 5.37% | outcome [3] | Potency [4] | Potency [5] | Potency [7] | Potency [8] | outcome [9] | max response [10] -11.5% | Potency [11] | Potency [12] | Potency [13] | Potency [14]

[O-][n+]1ccc(Cl)cc1
inactive: Potency [1] | Potency [17] | Potency [2] | outcome [3] | Potency [4] | Potency [5] | Potency [6] | Potency [7] | outcome [9] | max response [10] 17.4% | Potency [16] | Potency [11] | Potency [12] | Potency [13] | Potency [14]

O=C(O)c1ccc2c(c1)nc(C(=O)NC1CCN(C3CC3)CC1)n2Cc1cc(-c2ccc(Cl)s2)on1
inactive: activity change, negative = cytotoxicity [2] -8.48% [at 31.6 µM] | activity change, negative = cytotoxicity [3] -0.892% [at 15.8 µM] | activity change, negative = cytotoxic [4] -0.224% [at 15.8 µM] | cytotoxicity [5] -5.57% [at 15.8 µM] | activity change, negative = cytotoxic [6] -1.55% [at 15.8 µM] | cytotoxicity increase [7] -0.224% [at 15.8 µM] | activity change, negative = cytotoxicity [8] 7.22% [at 15.8 µM] | viability change, negative = cytotoxic [9] -2.47% [at 15.8 µM] | max response [10] -1.71% | activity change [16] 1.12% [at 15.8 µM, hits give high values] | cytotoxicity increase [11] -9.11% [at 15.8 µM] | activity change, negative = cytotoxic [12] -3.33% [at 15.8 µM] | cytotoxicity [13] -2.25% [at 15.8 µM] | cytotoxicity increase [14] -6.87% [at 15.8 µM]

CC(C)(C)c1ccc(CCC=O)cc1
inactive: Potency [1] | Potency [2] | outcome [3] | Potency [4] | Potency [5] | Potency [6] | Potency [7] | Potency [8] | outcome [9] | max response [10] 3.22% | Potency [16] | Potency [11] | Potency [12]

CC/C=C\CCO
inactive: Potency [17] | outcome [15] | Potency [2] | Potency [18] | activity change, positive = activation [19] 0.448% | outcome [3] | Potency [4] | Potency [5] | Potency [7] | Potency [8] | outcome [9] | max response [10] 15.9% | Potency [11] | Potency [12] | Potency [13] | Potency [14]
